Z-score and composite z-score data for seven compounds are collected here from PubChem BioAssay.

Activity calls are given as the source filed them. Unless noted, how the calls were made is not given here.

Assay [1] in a line: resazurin metabolic signal in HepG2 cells – cell-based, resazurin fluorescence, 24 h, PK04 Diversity Set, profiling panel (AID 1172). Particulars: HepG2 viability, higher = more signal. For orientation: The colour change of resazurin is a common sign of viable cells or microbes.
A short description of assay [2]: budding yeast growth changes without added modifier – OD600, strain BY4716, 24 h, basal condition, primary screen (AID 1173). Particulars: S. cerevisiae BY4716 growth, OD600, 24 h; higher = more signal, called active from +8 up or from −8 down.
Assay [3] is described as follows: viability profiling in MM1S myeloma cells – cell-based, resazurin fluorescence, basal, 24 h, PK04 Diversity Set, profiling panel (AID 1174).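 Further: MM1S multiple myeloma cell line.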 Particulars: higher = more signal, called active from +8 up or from −8 down.
The target in assay [4] is Dihydroorotate dehydrogenase (quinone), mitochondrial (Plasmodium falciparum (isolate 3D7)) (UniProt Q08210). The experiment in a line: inhibition of P. falciparum DHODH – biochemical, C-terminal His tag, absorbance 600 nm, primary screen (AID 1175).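 Further: recombinant parasite enzyme with a five histidine tag at its C terminus.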 The following applies: PfDHODH enzyme, DCIP absorbance 600 nm; higher = more signal, called active from +8 up or from −8 down.

Assay [5] can be described thus: inhibition of PAO1 biofilm formation – strain PAO1, LB-PBS medium, absorbance 600 nm, primary screen (AID 1176). Particulars: P. aeruginosa PAO1 growth/biofilm, A600, 12 h; higher = more signal.
The nature of assay [6]: growth modulation of vineyard yeast isolate – strain RM11-1a, OD600, basal, 24 h, primary screen (AID 1177).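 Further: cultures grown under basal conditions with no added stressor.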 Particulars: S. cerevisiae RM11-1a growth, OD600, 24 h; higher = more signal, called active from +8 up or from −8 down.
Assay [7] can be described thus: growth of efflux-deficient E. coli DRC39 – strain DRC39, OD650, 24 h, E. coli filamentation inducers, primary screen (AID 1178).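 Further: growth measured as culture turbidity by optical density at 650 nm.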 The following applies: E. coli DRC39 acrAB, higher = more signal, called active from +8 up or from −8 down.
Assay [8] can be described thus: growth of efflux-deficient E. coli DRC39 – strain DRC39, OD650, 48 h, E. coli filamentation inducers, primary screen (AID 1179).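 Further: screen aims at cell division blockers that make cells filament.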 Particulars: E. coli DRC39 delta-acrAB growth, higher = more signal, called active from +8 up or from −8 down.
Assay [9] is described as follows: viability profiling in RPMI8226 myeloma cells – cell-based, resazurin fluorescence, basal, 24 h, PK04 Diversity Set, profiling panel (AID 1180).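 Further: RPMI8826 multiple myeloma cell line at 5000 cells per well.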 Particulars: higher = more signal.
The target of assay [10] is E3 ubiquitin-protein ligase XIAP (Homo sapiens) (UniProt P98170). Description: small molecules binding XIAP protein – biophysical, small-molecule microarray, fluorescence 635 nm, primary screen (AID 1181).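 Further: score merges 667 nm emission and signal to noise over triplicate slides.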 The following applies: higher = more signal.
Assay [11] has as its system XIP peptide (Xip251-270) binding. The experiment in a line: XIP fragment 251-270 binding compounds – biochemical, small-molecule microarray, fluorescence 635/667 nm, 0.1 µg/mL protein, primary screen (AID 1182). Particulars: fluorescent protein binding, 635 nm, higher = more signal, called active from +8 up or from −8 down.
Another assay relates to XIP peptide (Xip251-270). Description: compounds binding XIP fragment 251-270 – biochemical, small-molecule microarray, fluorescence 635/667 nm, 0.5 µg/mL protein, primary screen (AID 1183). Particulars: fluorescence 635 nm, higher = more signal.
Assay [12] in a line: blood-stage malaria parasite viability loss – strain 3D7, DAPI fluorescence, 100 nL, primary screen (AID 1184).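 Further: parasites grown inside human red blood cells in medium with human serum.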 The following applies: P. falciparum 3D7 growth, 3 d, higher = more signal.
The target of assay [13] is Homeobox protein Hox-A13 (Mus musculus) (UniProt Q62424). Description: disruptors of Hoxa13 oligonucleotide interaction – biochemical, fluorescence polarization, labeled oligonucleotide, primary screen (AID 1185). The following applies: Hoxa13:DNA binding, 15 min, higher = more signal, called active from +8 up or from −8 down. On the technique in general: Fluorescence polarisation rises when a labelled molecule tumbles more slowly, as on binding a larger partner.

Assay [14] in a line: blockers of DNA damage checkpoint Chk1 activation – imaging, HeLa, hydroxyurea, phospho-Chk1 antibody, percent positive cells, primary screen (AID 1186). The following applies: hydroxyurea-induced phospho-Chk1 immunofluorescence imaging, higher = more signal.
The nature of assay [15]: blockers of DNA damage checkpoint Chk1 activation – imaging, HeLa, hydroxyurea, phospho-Chk1 nuclear intensity, primary screen (AID 1187). Particulars: hydroxyurea-induced phospho-Chk1 immunofluorescence imaging, higher = more signal.

Sequence of Homeobox protein Hox-A13 (Mus musculus) (Q62424 whole entry, looked up): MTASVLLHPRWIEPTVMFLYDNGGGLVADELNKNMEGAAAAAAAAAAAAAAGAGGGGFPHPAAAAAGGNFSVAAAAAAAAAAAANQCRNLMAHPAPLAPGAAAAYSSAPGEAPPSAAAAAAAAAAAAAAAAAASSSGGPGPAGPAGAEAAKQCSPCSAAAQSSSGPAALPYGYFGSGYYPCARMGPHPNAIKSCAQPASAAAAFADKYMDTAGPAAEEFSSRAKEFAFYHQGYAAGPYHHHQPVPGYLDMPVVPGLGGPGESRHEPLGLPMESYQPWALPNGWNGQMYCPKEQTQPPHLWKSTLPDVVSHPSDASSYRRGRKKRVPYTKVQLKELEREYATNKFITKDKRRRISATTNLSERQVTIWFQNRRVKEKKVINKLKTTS
Sequence of E3 ubiquitin-protein ligase XIAP (Homo sapiens) (P98170 whole entry, looked up, the tested form may be a part): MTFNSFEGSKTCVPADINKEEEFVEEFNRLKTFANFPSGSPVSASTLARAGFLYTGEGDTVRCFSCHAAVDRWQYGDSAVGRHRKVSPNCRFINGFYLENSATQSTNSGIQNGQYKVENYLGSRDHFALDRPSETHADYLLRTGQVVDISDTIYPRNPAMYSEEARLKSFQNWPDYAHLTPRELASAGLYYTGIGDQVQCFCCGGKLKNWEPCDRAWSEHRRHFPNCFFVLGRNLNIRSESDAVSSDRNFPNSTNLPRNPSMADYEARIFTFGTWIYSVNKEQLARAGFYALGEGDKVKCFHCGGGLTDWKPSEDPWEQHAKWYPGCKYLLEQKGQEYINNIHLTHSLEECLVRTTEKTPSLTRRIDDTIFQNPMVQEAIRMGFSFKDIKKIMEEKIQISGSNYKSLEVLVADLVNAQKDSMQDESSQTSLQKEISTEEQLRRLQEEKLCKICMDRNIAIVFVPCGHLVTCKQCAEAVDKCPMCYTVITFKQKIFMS
Sequence of Dihydroorotate dehydrogenase (quinone), mitochondrial (Plasmodium falciparum (isolate 3D7)) (Q08210 whole entry, looked up): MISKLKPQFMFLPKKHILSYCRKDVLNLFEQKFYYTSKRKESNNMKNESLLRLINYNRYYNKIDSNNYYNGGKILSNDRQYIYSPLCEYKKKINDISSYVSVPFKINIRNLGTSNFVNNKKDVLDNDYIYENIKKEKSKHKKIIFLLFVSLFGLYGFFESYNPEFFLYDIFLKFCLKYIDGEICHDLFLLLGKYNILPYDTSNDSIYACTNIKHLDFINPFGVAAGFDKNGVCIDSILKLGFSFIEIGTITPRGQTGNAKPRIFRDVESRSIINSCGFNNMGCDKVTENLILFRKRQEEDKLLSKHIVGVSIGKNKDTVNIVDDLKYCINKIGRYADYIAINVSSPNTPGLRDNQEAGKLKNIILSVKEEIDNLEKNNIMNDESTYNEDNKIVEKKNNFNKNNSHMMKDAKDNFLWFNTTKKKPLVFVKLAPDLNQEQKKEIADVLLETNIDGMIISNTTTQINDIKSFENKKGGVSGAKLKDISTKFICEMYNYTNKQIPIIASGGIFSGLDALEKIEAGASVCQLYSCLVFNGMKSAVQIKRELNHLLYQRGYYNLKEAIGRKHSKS

Take `[N-]=[N+]=Nc1ccccc1C[C@@]1(C(=O)N2CCOCC2)N=C(c2ccc(OCCCO)cc2)O[C@@H]1c1ccccc1`: the z-score in assay [1] was -0.339; in assay [2] it was -1.76 (inactive); in assay [3], -0.967 (inactive); in assay [5] it was 0.413 (inactive); in [6], -0.0584 (inactive); in assay [7] it was 0.37 (inactive). Also, the z-score in assay [8] is -0.0378 (inactive); in assay [9], -0.0984; in assay [12], -2.32; in assay [13], -5.84 (inactive); in assay [14] it was -1.05 (inactive); in assay [15] it was -1.34 (inactive). Further, the composite z-score in [4] was -0.132 (inactive); in assay [10], -0.09; in [11], 0.111 (inactive); with XIP peptide (Xip251-270) it was 0.765.
For the compound `CCOC(=O)C[C@H]1[C@H](OC(=O)c2ccc(C(=O)c3ccccc3)cc2)[C@@H](NC(=O)C2CCCCC2)c2cc(OCCCO)ccc2N1C(=O)c1ccc2ccccc2n1`, the z-score in [1] was 0.547; in assay [2], -0.108 (inactive); in [3] it was 0.491 (inactive); in [5], -0.312 (inactive); in assay [6], 0.86 (inactive); in assay [7], 0.297 (inactive). In addition, the z-score was 0.991 (inactive) in assay [8]; 0.0839 in assay [9]; -1.69 in assay [12]; -0.814 (inactive) in [13]; -0.739 (inactive) in assay [14]; -0.573 (inactive) in assay [15]. Further, the composite z-score in assay [4] is -1.63 (inactive); in assay [10], -0.0141; in assay [11], -0.482 (inactive); in the assay with XIP peptide (Xip251-270), 0.368.
`CCCCNC(=O)c1ccc(C#CC(C)(C)C)c(OC(C)=O)c1`: the z-score is 0.111 in assay [1]; -2.59 (inactive) in assay [2]; 0.611 (inactive) in assay [3]; -0.517 (inactive) in [5]; 0.516 (inactive) in assay [6]; 1.27 (inactive) in [7]. For the same compound, the z-score in assay [8] is 0.256 (inactive); in [9], 0.116; in assay [12], -1.74; in [13] it was -5.71 (inactive); in assay [14], 0.13 (inactive); in [15] it was 0.411 (inactive). Also, the composite z-score was -1.14 (inactive) in assay [4], -0.283 in assay [10], 0.0374 (inactive) in [11] and 0.222 in the assay with XIP peptide (Xip251-270).
For `CCOC(=O)C[C@H]1[C@H](OC(=O)c2ccccc2-c2ccccc2)[C@@H](NC(=O)c2ccc3ccccc3c2)c2cc(OCCCO)ccc2N1C(=O)c1ccccc1`, the z-score in [1] was -0.655; in assay [2] it was 0.264 (inactive); in [3], 0.0324 (inactive); in [5], -0.341 (inactive); in [6] it was 0.874 (inactive); in [7] it was 0.547 (inactive). Besides, the z-score was 0.203 (inactive) in assay [8]; 0.225 in assay [9]; -1.72 in assay [12]; -2.39 (inactive) in [13]; 0.185 (inactive) in assay [14]; 0.361 (inactive) in assay [15]. Besides, the composite z-score in assay [4] was 0.198 (inactive); in assay [10], -0.0988; in assay [11] it was -0.323 (inactive); in the assay on XIP peptide (Xip251-270) it was 0.306.
Regarding `C=CCC(OC(C)=O)[C@@H]1[C@@H](N(Cc2ccc(-c3cccc(C(F)(F)F)c3)o2)C(=O)c2ccc(-c3ccccc3)cc2)c2cc(OCCCO)ccc2N1C(=O)Cc1ccc2ccccc2c1` (some centres not stated), the z-score in assay [1] was 0.0839; in assay [2], 0.915 (inactive); in [3], -0.115 (inactive); in [5], 0.338 (inactive); in assay [6], 0.805 (inactive); in [7], 0.0952 (inactive). Further, the z-score in assay [8] was 0.119 (inactive); in assay [9], 0.322; in assay [12], -0.694; in [13], -1.1 (inactive); in [14], 0.345 (inactive); in assay [15] it was 0.291 (inactive). Further, the composite z-score in assay [4] was 0.306 (inactive); in assay [10], -0.17; in assay [11], -0.186 (inactive); with XIP peptide (Xip251-270) it was -0.738.
As to `CCCCCC1=C2CNC(C)(C(=O)OC)C=C2C(C)C1=O` (configuration not stated), the z-score in assay [1] was -0.901; in [2], 2.3 (inactive); in assay [3] it was -1.59 (inactive); in [5] it was 1.06 (inactive); in assay [6] it was 1.18 (inactive); in [7], -0.814 (inactive). The z-score in [8] is -0.193 (inactive); in assay [9] it was -1.66; in assay [12], 0.157; in [13], -5.3 (inactive); in assay [14], 1.37 (inactive); in [15], 1.45 (inactive). Besides, the composite z-score in assay [4] is -0.455 (inactive); in assay [10], 0.152; in assay [11], -0.22 (inactive); in the assay on XIP peptide (Xip251-270) it was -0.513.
Consider `O=C1CS(=O)(=O)C(c2cccc([N+](=O)[O-])c2)N1c1ccccc1` (configuration not stated), for which the z-score in assay [1] was 0.946; in assay [2] it was -1.3 (inactive); in [3], 0.973 (inactive); in assay [5], 0.627 (inactive); in assay [6] it was -0.818 (inactive); in assay [7], 1.16 (inactive). Besides, the z-score in [8] is 1.21 (inactive); in [9], 0.511; in [12] it was 0.66; in assay [13] it was 0.011 (inactive); in assay [14] it was -0.346 (inactive); in assay [15] it was -0.291 (inactive). Besides, the composite z-score was -1.21 (inactive) in assay [4], 0.0055 in assay [10], 0.784 (inactive) in assay [11] and 0.263 in the assay on XIP peptide (Xip251-270).
